These results are taken from ChEMBL document CHEMBL1961873, “Compounds: GSK PKIS; Assays: Nanosyn kinase panel” (2012).

In general, inhibition refers to the drop in the measured response relative to a control, in per cent.

SMILES strings stand for the structures. Where “and” joins values, the source holds several entries; their conditions need not be identical. Equal entries are not always repeated.

For the first experiment, the target named is T1, Phosphorylase b kinase gamma catalytic chain, liver/testis isoform (Homo sapiens) (UniProt P15735).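 Further: reported value is the mean inhibition of PHKG2 from the GSK_PKIS screening set.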
T1 sequence (whole entry): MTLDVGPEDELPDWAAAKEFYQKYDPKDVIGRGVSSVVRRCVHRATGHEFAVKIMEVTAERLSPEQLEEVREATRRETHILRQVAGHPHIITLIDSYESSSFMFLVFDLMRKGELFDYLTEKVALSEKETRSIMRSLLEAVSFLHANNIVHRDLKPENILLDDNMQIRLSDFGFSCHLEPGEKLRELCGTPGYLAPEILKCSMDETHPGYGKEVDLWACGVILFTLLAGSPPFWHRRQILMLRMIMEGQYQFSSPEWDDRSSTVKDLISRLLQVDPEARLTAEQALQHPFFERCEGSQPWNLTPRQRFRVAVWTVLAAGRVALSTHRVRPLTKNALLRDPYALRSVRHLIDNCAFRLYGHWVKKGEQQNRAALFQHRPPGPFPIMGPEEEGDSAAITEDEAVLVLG
The settings on record: at 1 µM.
As for `FC(F)(F)CNc1nccc(-c2cnn3ncccc23)n1`, the inhibition amounted to 4.36%.
`CCOc1ccc2c(-c3ccnc(Nc4cc(OC)cc(C(F)(F)F)c4)n3)cnn2n1`: the inhibition was 0.99%.
Same read-out and setting: to `CCS(=O)(=O)c1ccc(OC)c(Nc2ncc(-c3cccc(C(C)=O)c3)o2)c1` belongs 6.45%; to `CS(=O)(=O)CCNCc1ccoc1-c1ccc2ncnc(Nc3ccc(OCc4ccccc4)cc3)c2c1`, 0.15%; to `NS(=O)(=O)c1cccc(N/C=C2\C(=O)Nc3ccccc32)c1`, 13.4%.
Still for that read-out and setting: for `CCn1c(-c2nonc2N)nc2cncc(C(=O)NCCNC)c21` the value was 6.69%; for `CS(=O)(=O)CCNCc1ccc(-c2ccc3ncnc(Nc4ccc(OCc5cccc(C(F)(F)F)c5)cc4)c3c2)o1`, 4.97%; for `COc1cc(N2CCN(C(C)C)CC2)ccc1Nc1nc(Nc2cccc(F)c2C(=O)O)c2cc[nH]c2n1`, 19.9%.
Consider `O=C(O[C@H]1CN[C@H](C#Cc2cc3ncnc(Nc4ccc5c(cnn5Cc5ccccc5)c4)c3s2)C1)N1CCOCC1`, for which the inhibition was -1.47%.
Same read-out and setting: for `CS(=O)(=O)Nc1ccc(-c2cc(-c3ccccc3)cc(C(N)=O)c2N)cc1` the value was 0.02%; for `CCS(=O)(=O)c1ccc(OC)c(Nc2ncc(-c3cccc(F)c3)o2)c1`, 8.13%; for `O=C1Nc2ccccc2/C1=C1\CCc2cc(O)ccc21`, 9.59%.
Consider `Cc1ccc(-c2cc3c(NC(=O)C4CC4)ncnc3o2)cc1`, for which the inhibition amounted to 1.83%.
On to `CS(=O)(=O)Nc1ccc(-c2ccc3c(NC(=O)C4CC4)n[nH]c3c2)cc1`, for which the inhibition is -0.4%.
Take `Cn1c(-c2nonc2N)nc2cnccc21`: the inhibition stood at 1.59%.
Turning to `COc1cccc(-n2ncc3c(N/N=C/c4ccc(C(=O)NCCN(C)C)cc4)ncnc32)c1`, the inhibition turned out to be 7.38%.
`O=C(Nc1n[nH]c2nnc(-c3cccnc3)cc12)C1CC1`: the inhibition is -1.9%.
`COC(=O)Nc1nc2ccc(Oc3ccc(NC(=O)Nc4cc(C(F)(F)F)ccc4F)cc3)cc2s1`: the inhibition is -1.17%.
In the case of `NC(=O)c1ccc2c(-c3ccnc(NCCCO)n3)c(-c3ccc(F)cc3)nn2c1`, the inhibition stood at 2.16%.
As to `NS(=O)(=O)c1ccc(N/N=C2\C(=O)Nc3ccc(C(=O)NCc4ccncc4)cc32)cc1`, the inhibition was 11.4%.
With `CNC(=O)c1ncccc1Nc1nc(Nc2cc3c(cc2OC)CCCN3C(=O)CN(C)C)nc2[nH]ccc12`, the inhibition was 3.8%.
`COc1ccccc1-c1cc(/C=C2\C(=O)Nc3ncc(Br)cc32)cc(Br)c1O`: the inhibition was determined as 3.85%.
For `CN(C)CCNC(=O)Nc1ccc(N(C)c2ccnc(Nc3ccc(CS(C)(=O)=O)cc3)n2)cc1`, the inhibition turned out to be 1.59%.
In the case of `CS(=O)(=O)CCNCc1ccc(-c2ccc3ncnc(Nc4ccc(OCc5ccccc5)cc4)c3c2)o1`, the inhibition amounted to 4.2%.
In the case of `COC(=O)Nc1nc2cc(Oc3ccc(NC(=O)Nc4ccccc4)cc3)ccc2[nH]1`, the inhibition came to 6.25%.
Same read-out and setting: to `O=C(O[C@H]1CN[C@H](C#Cc2cc3ncnc(Nc4ccc(OCc5cccc(F)c5)c(Cl)c4)c3s2)C1)N1CCOCC1` belongs 9.85%; to `CCCNc1cccc(-n2ncc3c(N/N=C/c4ccncc4)ncnc32)c1`, 7.69%; to `CC1=C(C(=O)Nc2ccc3[nH]nc(C)c3c2)C(c2ccc(C(F)(F)F)cc2)CC(=O)N1` (configuration not stated), -2.45%.
In the case of `CN1CCC(C(=O)Nc2n[nH]c3nc(-c4ccc(O)cc4)c(Br)cc23)CC1`, the inhibition was 9.01% and 2.52%.
`Cc1cc(O)cc(C)c1/C=C/c1cncc(C(=O)OC(C)(C)C)c1`: the inhibition is 1.25%.
The same measure, in the same setting: to `CN1CCN(Cc2ccc(-c3cc4ncnc(Nc5ccc(OCc6cccc(F)c6)c(Cl)c5)c4s3)o2)CC1` belongs 2.85% and 9.87%.

In another experiment the target is Serine/threonine-protein kinase pim-1 (Homo sapiens) (UniProt P11309). Particulars: at 0.1 µM.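 Further: reported value is the mean inhibition of PIM1.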
Sequence of Serine/threonine-protein kinase pim-1 (Homo sapiens) (P11309 whole entry, looked up): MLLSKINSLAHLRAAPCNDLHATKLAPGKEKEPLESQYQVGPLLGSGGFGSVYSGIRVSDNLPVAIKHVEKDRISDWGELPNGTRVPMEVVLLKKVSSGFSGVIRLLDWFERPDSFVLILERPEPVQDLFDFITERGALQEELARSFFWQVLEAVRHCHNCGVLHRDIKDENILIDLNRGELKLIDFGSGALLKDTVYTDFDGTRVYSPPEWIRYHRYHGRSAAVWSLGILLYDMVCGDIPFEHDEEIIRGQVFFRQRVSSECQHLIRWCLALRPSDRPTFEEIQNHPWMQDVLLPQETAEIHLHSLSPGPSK
As for `FC(F)(F)CNc1nccc(-c2cnn3ncccc23)n1`, the inhibition was 0.08%.
With `CCOc1ccc2c(-c3ccnc(Nc4cc(OC)cc(C(F)(F)F)c4)n3)cnn2n1`, the inhibition stood at 0.51%.
Take `CCS(=O)(=O)c1ccc(OC)c(Nc2ncc(-c3cccc(C(C)=O)c3)o2)c1`: the inhibition amounted to 0.82%.
Take `CS(=O)(=O)CCNCc1ccoc1-c1ccc2ncnc(Nc3ccc(OCc4ccccc4)cc3)c2c1`: the inhibition came out at 0.23%.
Turning to `NS(=O)(=O)c1cccc(N/C=C2\C(=O)Nc3ccccc32)c1`, the inhibition was determined as 0.75%.
As to `CCn1c(-c2nonc2N)nc2cncc(C(=O)NCCNC)c21`, the inhibition is 46.4%.
For `CS(=O)(=O)CCNCc1ccc(-c2ccc3ncnc(Nc4ccc(OCc5cccc(C(F)(F)F)c5)cc4)c3c2)o1`, the inhibition is 1.96%.
With `COc1cc(N2CCN(C(C)C)CC2)ccc1Nc1nc(Nc2cccc(F)c2C(=O)O)c2cc[nH]c2n1`, the inhibition is -0.13%.
With `O=C(O[C@H]1CN[C@H](C#Cc2cc3ncnc(Nc4ccc5c(cnn5Cc5ccccc5)c4)c3s2)C1)N1CCOCC1`, the inhibition is -1.14%.
For `CS(=O)(=O)Nc1ccc(-c2cc(-c3ccccc3)cc(C(N)=O)c2N)cc1`, the inhibition was found to be 0.69%.
Regarding `CCS(=O)(=O)c1ccc(OC)c(Nc2ncc(-c3cccc(F)c3)o2)c1`, the inhibition was determined as 1.98%.
In the case of `O=C1Nc2ccccc2/C1=C1\CCc2cc(O)ccc21`, the inhibition amounted to 2.37%.
For the molecule `Cc1ccc(-c2cc3c(NC(=O)C4CC4)ncnc3o2)cc1`, the inhibition came out at 0.73%.
As to `CS(=O)(=O)Nc1ccc(-c2ccc3c(NC(=O)C4CC4)n[nH]c3c2)cc1`, the inhibition was determined as 0.94%.
Same read-out and setting: to `Cn1c(-c2nonc2N)nc2cnccc21` belongs 2.15%; to `COc1cccc(-n2ncc3c(N/N=C/c4ccc(C(=O)NCCN(C)C)cc4)ncnc32)c1`, 1.53%.
Consider `O=C(Nc1n[nH]c2nnc(-c3cccnc3)cc12)C1CC1`, for which the inhibition stood at 26.1%.
As for `COC(=O)Nc1nc2ccc(Oc3ccc(NC(=O)Nc4cc(C(F)(F)F)ccc4F)cc3)cc2s1`, the inhibition turned out to be 0.9%.
Same read-out and setting: for `NC(=O)c1ccc2c(-c3ccnc(NCCCO)n3)c(-c3ccc(F)cc3)nn2c1` the value was 1.1%; for `NS(=O)(=O)c1ccc(N/N=C2\C(=O)Nc3ccc(C(=O)NCc4ccncc4)cc32)cc1`, 1.75%; for `CNC(=O)c1ncccc1Nc1nc(Nc2cc3c(cc2OC)CCCN3C(=O)CN(C)C)nc2[nH]ccc12`, 18.9%.
Turning to `COc1ccccc1-c1cc(/C=C2\C(=O)Nc3ncc(Br)cc32)cc(Br)c1O`, the inhibition was found to be 0.14%.
On to `CN(C)CCNC(=O)Nc1ccc(N(C)c2ccnc(Nc3ccc(CS(C)(=O)=O)cc3)n2)cc1`, for which the inhibition stood at 1.06%.
Still for that read-out and setting: for `CS(=O)(=O)CCNCc1ccc(-c2ccc3ncnc(Nc4ccc(OCc5ccccc5)cc4)c3c2)o1` the value was 1.47%; for `COC(=O)Nc1nc2cc(Oc3ccc(NC(=O)Nc4ccccc4)cc3)ccc2[nH]1`, -0.24%; for `O=C(O[C@H]1CN[C@H](C#Cc2cc3ncnc(Nc4ccc(OCc5cccc(F)c5)c(Cl)c4)c3s2)C1)N1CCOCC1`, 0.79%.
Regarding `CCCNc1cccc(-n2ncc3c(N/N=C/c4ccncc4)ncnc32)c1`, the inhibition was 0.64%.
Consider `CC1=C(C(=O)Nc2ccc3[nH]nc(C)c3c2)C(c2ccc(C(F)(F)F)cc2)CC(=O)N1` (configuration not stated), for which the inhibition was found to be 1.05%.
In the case of `CN1CCC(C(=O)Nc2n[nH]c3nc(-c4ccc(O)cc4)c(Br)cc23)CC1`, the inhibition was 5.3% and 6.07%.
Same read-out and setting: to `Cc1cc(O)cc(C)c1/C=C/c1cncc(C(=O)OC(C)(C)C)c1` belongs 0.18%; to `CN1CCN(Cc2ccc(-c3cc4ncnc(Nc5ccc(OCc6cccc(F)c6)c(Cl)c5)c4s3)o2)CC1`, -0.54% and 0.21%.
